Results reported in PubChem BioAssay (NCATS).
“And” between values parts separate entries of the source, which are not always exact repeats. Equal values may be shown once. Results filed as inconclusive are left out. Values without a mark were called inactive. The source made the active and inactive calls. Calls follow the shape of the dose curve; as a rule, active = well fitted curve in the direction sought with a large enough effect; inconclusive = small, poorly fitted or top-dose-only effect, or another doubt; inactive = no such curve, though single readings can be large; an effect the other way counts as inactive or inconclusive.

Key:
[1] = target: Cellular tumor antigen p53 (Homo sapiens) (UniProt P04637); test: Primary qHTS for small molecule compounds that upregulate eGFP-tagged delta133p53alpha (in N-terminal) cells. (AID 2060322); settings: NCI-H358 eGFP-delta133p53alpha fluorescence, 24 h; activation: active compounds read high; also: nearly all actives have a fitted effect of over 75% in size; also: potency is read from the fitted curve at half-maximal effect;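 as to activation: series mostly up to about 56 µM; 0% = DMSO vehicle and 100% = reference activator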
Outline: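 NCI-H358 cells pre-induced 24 h with 10 ng/ml doxycycline to express N-terminal eGFP-delta133p53alpha, then dosed 24 h at 37C without doxycycline; fixed, Hoechst-stained, GFP intensity by laser scanning cytometry, normalized to DMSO (0%) and 57.5 uM 5-azacytidine (100%).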

[2] = target: Aldehyde dehydrogenase, mitochondrial (Homo sapiens) (UniProt P05091); test: qHTS for Inhibitors of the Aldehyde Dehydrogenase Family (ALDH2) Primary screen (AID 2061308);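 also: plate controls were vehicle for no effect and reference inhibitor for full effect; nearly all actives have a fitted effect of over 55% in size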
[3] = target: Retinaldehyde dehydrogenase 3 (Homo sapiens) (UniProt P47895); test: qHTS for Inhibitors of the Aldehyde Dehydrogenase Family (ALDH1A3) Primary screen (AID 2061315);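 also: plate controls were DMSO vehicle for no effect and reference inhibitor for full effect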
[4] = BET inhibitor-based combinations targeting novel dependencies in MECOM-rearranged (r) AML: MV-4-11 cell line (AID 2202233); also: nearly all actives have a fitted effect of over 45% in size; also: potency is read from the fitted curve at half-maximal effect
Outline: (§1)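 Activity is given as area under the curve and as Z-AUC, mean-centred within each cell line. It comes from 11-point dose curves normalized to DMSO and empty wells. CellTiter-Glo luminescence was read after 48 hr drug exposure of 500 cells/well.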

[5] = BET inhibitor-based combinations targeting novel dependencies in MECOM-rearranged (r) AML: HNT-34 cell line (AID 2202234); also: nearly all actives have a fitted effect of over 35% in size; also: potency is read from the fitted curve at half-maximal effect
Outline: as §1

[6] = BET inhibitor-based combinations targeting novel dependencies in MECOM-rearranged (r) AML: AML-191 cell line (AID 2202236; also: nearly all actives have a fitted effect of over 35% in size; also: potency is read from the fitted curve at half-maximal effect)
Outline: (§2)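 Cells were plated at 500 per well and exposed to an 11-point dose series of each drug for 48 hr. Viability was measured by CellTiter-Glo luminescence, normalized to DMSO and empty-well controls, and summarized as AUC and per-cell-line Z-AUC.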

[7] = BET inhibitor-based combinations targeting novel dependencies in MECOM-rearranged (r) AML: UCSD-AML1 cell line (AID 2202235); also: nearly all actives have a fitted effect of over 40% in size; also: potency is read from the fitted curve at half-maximal effect
Outline: as §1

[8] = BET inhibitor-based combinations targeting novel dependencies in MECOM-rearranged (r) AML: AML-194 cell line (AID 2202237; also: nearly all actives have a fitted effect of over 40% in size; also: potency is read from the fitted curve at half-maximal effect)
Outline: as §2

Cellular tumor antigen p53 (Homo sapiens), sequence (P04637 whole entry, looked up): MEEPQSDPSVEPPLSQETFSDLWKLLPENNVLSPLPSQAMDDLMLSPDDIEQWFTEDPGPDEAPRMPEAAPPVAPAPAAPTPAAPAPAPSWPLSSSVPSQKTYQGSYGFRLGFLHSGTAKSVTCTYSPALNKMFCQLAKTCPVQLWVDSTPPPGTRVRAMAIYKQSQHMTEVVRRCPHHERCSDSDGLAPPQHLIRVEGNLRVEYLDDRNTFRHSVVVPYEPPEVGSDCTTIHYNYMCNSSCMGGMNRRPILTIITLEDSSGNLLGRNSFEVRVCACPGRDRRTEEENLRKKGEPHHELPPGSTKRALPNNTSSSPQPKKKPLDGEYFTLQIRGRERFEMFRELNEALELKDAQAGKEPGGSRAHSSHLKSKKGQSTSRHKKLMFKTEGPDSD

Structure (SMILES)	activation [1]	Potency [2]	Potency [3]	Potency [4]	Potency [5]	Potency [6]	Potency [7]	Potency [8]	Potency [1]	activity change, negative = inhibition [2]	activity change, negative = inhibition [3]
Cc1cc(-c2cc(OC(=O)c3ccccc3)ccc2Cl)cc2nnc(Nc3ccc(OCCN4CCCC4)cc3)nc12	-29.5%	inactive	inactive	inactive	0.456 µM (active)	inactive	–	–	–	–	–
NS(=O)(=O)c1ccc(Nc2nc(OCC3CCCCC3)c3[nH]cnc3n2)cc1	-24.8%	inactive	inactive	3.32 µM (active)	–	–	10.5 µM (active)	–	–	–	–
CNC(=O)c1cccc2cc(Oc3ccnc4cc(OCC5(N)CC5)c(OC)cc34)ccc12	12.5%	inactive	inactive	–	16.6 µM (active)	20.9 µM (active)	18.6 µM (active)	23.5 µM (active)	–	–	–
CC(C)c1cc(CNc2nc(Nc3cc(C4CC4)[nH]n3)cc(N3CCN(C)CC3)n2)on1	–	inactive	inactive	–	0.0934 µM (active)	0.0833 µM (active)	0.742 µM (active)	–	4.26 µM (active)	–	–
Cc1cc(C(=O)Nc2cc(Oc3ccc4nc(NC(=O)C5CC5)cn4n3)ccc2C)n(C)n1	–	inactive	inactive	14.8 µM (active)	–	6.61 µM (active)	9.34 µM (active)	9.34 µM (active)	16.9 µM (active)	–	–
CC(C)(N)c1ccc(-c2nc3ccccc3nc2-c2ccccc2)cc1	25%	inactive	inactive	–	16.6 µM (active)	20.9 µM (active)	–	–	–	–	–
Nc1nccc(Oc2ccc(NC(=O)c3c[nH]cc(-c4ccc(F)cc4)c3=O)cc2F)c1Cl	–	inactive	inactive	0.0372 µM (active)	18.6 µM (active)	9.34 µM (active)	–	–	43.2 µM (active) and 30.1 µM (active)	–	–
N#Cc1c(C2CCNCC2)cc(-c2c(O)cccc2OCC2CC2)nc1N	-1.56%	inactive	inactive	–	23.5 µM (active)	26.3 µM (active)	16.6 µM (active)	16.6 µM (active)	–	–	–
CC(C)Nc1cc(C(F)(F)F)cc2nc(NC(=O)c3cccnc3)nn12	-46.7% and -1.43%	inactive	inactive	inactive	–	inactive	inactive	inactive	–	–	–
Cc1cc(F)c(C(=O)Nc2cccc(-c3nncn3C(C)C)n2)cc1-n1cnc(C2CC2)c1	35%	inactive	inactive	10.5 µM (active)	–	18.6 µM (active)	16.6 µM (active)	–	–	–	–
COC(=O)/C=C/C(=O)N(O)CCCCNCc1ccc(COC(=O)Nc2cccc3ccccc23)cc1	–	inactive	inactive	–	5.9 µM (active)	8.33 µM (active)	–	8.33 µM (active)	26.9 µM (active)	–	–
CS(=O)(=O)c1ccc(-c2cnc(N)c(C(=O)Nc3ccccc3)n2)cc1	-13%	inactive	inactive	7.42 µM (active)	–	4.68 µM (active)	–	5.9 µM (active)	–	–	–
CC1CCC(C(=O)N(c2cc(C#CC(C)(C)C)sc2C(=O)O)C2CCC(O)CC2)CC1 (stereo not drawn)	-32.4% and -8.93%	inactive	inactive	20.9 µM (active)	–	18.6 µM (active)	–	inactive	–	–	–
COc1ccc2cc(-c3nc(-c4ccc(S(C)=O)cc4)[nH]c3-c3ccncc3)ccc2c1 (stereo not drawn)	-7.86% and 8.04%	inactive	inactive	–	–	–	inactive	–	–	–	–
CS(=O)(=O)N1CCc2c(-c3cnc(N)nc3)nc(N3CCOCC3)nc21	26%	inactive	inactive	4.68 µM (active)	–	–	0.662 µM (active)	–	–	–	–
N#Cc1cccc(-c2c[nH]c3ncnc(N4CCOCC4)c23)c1	-5.36%	inactive	inactive	–	–	18.6 µM (active)	inactive	inactive	–	–	–
NC(=O)c1ccc2nc(-c3ccc(Oc4ccc(Cl)cc4)cc3)[nH]c2c1	-21.2% and -4.33%	inactive	inactive	–	–	inactive	inactive	–	–	–	–
Cn1ncnc1[C@H]1c2n[nH]c(=O)c3cc(F)cc(c23)N[C@@H]1c1ccc(F)cc1	-4.3% and 20.1%	inactive	inactive	0.0332 µM (active)	0.166 µM (active)	–	–	1.86 µM (active)	–	–	–
CCn1c(=O)c(-c2ccn[nH]2)cc2c(C)nc(N)nc21	4.46%	inactive	inactive	5.25 µM (active)	–	–	0.59 µM (active)	–	–	–	–
CC(C)[C@](O)(c1ccc2cc(OC(F)F)c(OC(F)F)cc2c1)c1cn[nH]n1	12.3%	inactive	inactive	–	18.6 µM (active)	–	inactive	–	–	–	–

Structure (SMILES)	activation [1]	Potency [2]	Potency [3]	Potency [4]	Potency [5]	Potency [6]	Potency [7]	Potency [8]	Potency [1]	activity change, negative = inhibition [2]	activity change, negative = inhibition [3]
CCN1CCN(c2ccc(Nc3cc(N(C)C(=O)Nc4c(Cl)c(OC)cc(OC)c4Cl)ncn3)cc2)CC1	34.2% and 7.14%	inactive	inactive	–	13.2 µM (active)	–	–	–	–	–	–
CC(O)c1cc(C(=O)N[C@@H](C)Cn2ccc(-c3ccc(C#N)c(Cl)c3)n2)n[nH]1 (stereo partly drawn)	1%	inactive	inactive	inactive	–	16.6 µM (active)	–	inactive	–	–	–
Cc1nc2ccc(-n3ncc(C(=O)c4cc5ccccc5[nH]4)c3N)cc2[nH]1	1.79%	inactive	inactive	6.61 µM (active)	–	–	–	16.6 µM (active)	–	–	–
CN(C)C(=O)c1cc2cnc(Nc3ccc(N4CCNCC4)cn3)nc2n1C1CCCC1	15.2%	inactive	inactive	–	inactive	inactive	–	–	–	–	–
Nc1ccc(/C=C/C(=O)NCc2cc3cc(-c4ccc(C(=O)N5CCC(F)(F)CC5)cc4)cc(-c4ccc(F)cc4)c3o2)cn1	-7%	inactive	inactive	2.35 µM (active)	0.742 µM (active)	–	1.18 µM (active)	18.6 µM (active)	–	–	–
CC(C)(O)CNc1nc(Nc2ccnc(C(F)(F)F)c2)nc(-c2cccc(C(F)(F)F)n2)n1	-5% and -21.6%	inactive	inactive	20.9 µM (active)	–	–	inactive	–	–	–	–
COc1cc(N2CCC(N3CCN(C)CC3)CC2)ccc1Nc1ncnc(Nc2ccccc2S(=O)(=O)C(C)C)n1	–	inactive	inactive	–	9.34 µM (active)	18.6 µM (active)	–	10.5 µM (active)	24.3 µM (active) and 26.9 µM (active)	–	–
CC(C)(C)Sc1c(CC(C)(C)C(=O)O)n(Cc2ccc(Cl)cc2)c2ccc(OCc3ccc4ccccc4n3)cc12	0%	inactive	inactive	–	26.3 µM (active)	–	–	–	–	–	–
Nc1ccn([C@@H]2C(F)=C(CO)[C@@H](O)[C@H]2O)c(=O)n1	0.893% and -30.2%	inactive	inactive	0.235 µM (active)	–	–	0.662 µM (active)	–	–	–	–
CCC(=O)N1CCN(c2ccc(-n3c(=O)ccc4cnc5ccc(-c6cnc7ccccc7c6)cc5c43)cc2C(F)(F)F)CC1	41.3%	–	–	–	–	–	0.0091 µM (active)	–	–	-6.8% [at 11.2 µM]	3.25% [at 11.2 µM]
CC(C)(CNC(=O)c1cccc(-c2noc(C(F)(F)F)n2)c1)c1coc(-c2ccccc2)n1	-0.477%	inactive	inactive	23.5 µM (active)	–	11.8 µM (active)	inactive	–	–	–	–
Nc1ncnc2c1c(-c1cccc(OCc3ccccc3)c1)cn2C1CC(CN2CCCC2)C1 (stereo not drawn)	31.8%	inactive	inactive	2.63 µM (active)	18.6 µM (active)	20.9 µM (active)	–	–	–	–	–
CN(C)CCCNC(=O)c1ccc(-c2cc(O)c3ncccc3c2)cc1	-8.46% and -17.9%	inactive	inactive	–	–	–	18.6 µM (active)	–	–	–	–
O=C(O)c1ccc(CCCc2ccc(OCCc3ccc(F)cc3)cc2)o1	-3.57%	inactive	inactive	–	inactive	–	inactive	inactive	–	–	–
CCn1c(C(=O)N(C2CC2)C2CC2)cc2c3c(ncn3C)c(Nc3cc(C)n(C)n3)nc21	-29.5%	inactive	inactive	–	16.6 µM (active)	–	3.32 µM (active)	–	–	–	–
Nc1ncnc2c1ncn2[C@@H]1O[C@H](CO)C[C@H]1O	–	inactive	inactive	inactive	–	inactive	–	inactive	12 µM (active)	–	–
CS(=O)(=O)N1CCN(Cc2cc3nc(-c4cccc5[nH]ncc45)nc(N4CCOCC4)c3s2)CC1	-25.9%	inactive	inactive	2.09 µM (active)	–	–	0.468 µM (active)	–	–	–	–
Cc1ccccc1C(=O)c1ccc(Nc2ccc(Br)cc2N)cc1Cl	19.2% and -0.893%	inactive	inactive	18.6 µM (active)	23.5 µM (active)	–	inactive	inactive	–	–	–
Nc1cccc(S(=O)(=O)N2CCCN(S(=O)(=O)c3ccc4c(c3)OCCO4)CC2)c1	17.7%	inactive	inactive	inactive	–	–	–	inactive	–	–	–
Cc1ccc(NC(=O)c2ccc(CN3CCNCC3)cc2)cc1Nc1nccc(-c2cccnc2)n1	-16.1%	inactive	inactive	18.6 µM (active)	2.63 µM (active)	–	–	23.5 µM (active)	–	–	–
